Screens: PubChem, National Center for Advancing Translational Sciences (NCATS)
A selection: hits, their analogues and other compounds. The true share with any hit is near 7.3%.
NPC1 promoter act – NPC1 promoter activation; Potency, µM (series often up to 9.22 µM), inactives show at the highest dose activation, actives largely listed as activators; Huh7 NPC1 promoter luciferase reporter, 24 h; 320,000 compounds, 2.4% hits; AID 485313; note: % of control where 0% means no effect; nearly all actives have a fitted effect of over 60% in size
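Luminescence read-out of NPC1 promoter-driven luciferase in stably transfected Huh7 cells; compounds delivered in DMSO and left 24 h at 37C, 5% CO2, qHTS titration format.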
Rab9 prom act – activates the Rab9 promoter | Potency, µM (doses to about 9.22 µM), for the others: at the top dose activation, negative = inhibition, most hits filed as activators | AID 485297 | 320,000 compounds, 2.8% hits | Huh7 Rab9 promoter-luciferase reporter, luminescence, 24 h; note: % of control where 0% means no effect; nearly all actives have a fitted effect of over 60% in size
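Luminescence read-out: Huh7 cells stably expressing Rab9-luciferase, treated 24 h with compound at 37 °C, then lysed with luciferase reagent for 10 min at ambient before reading.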
Luc counter – Kinase-Glo luciferase inhibition (counter-screen); Potency, µM (titrated, usually from 38.3 µM), without a hit: at the top dose activity change, negative = inhibition, hits mostly inhibitors; Kinase-Glo luciferase, ATP luminescence, 8 min; AID 1379; 200,000 compounds, 0.28% hits; Q27757; note: % is set by controls: 0 for no effect and ±100 for the full control effect; nearly all actives have a fitted effect of over 60% in size
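Compound is pinned into ATP-containing buffer (10 uM ATP, imidazole pH 7.2, 7 mM MgCl2). Kinase-Glo luciferase reagent is then added. Light output is recorded following an 8-min room-temperature incubation.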
ELG1 genotox – genotoxicity induction in ELG1-luciferase HEK293T cells; HEK293T ELG1-luciferase reporter, luminescence, 16 h; Potency, µM (top dose mostly 46 µM), inactives show at the highest dose activity change, positive = activation, usual class: activators; 330,000 compounds, 1.3% hits; note: % of control where 0% means no effect; nearly all actives have a fitted effect of over 60% in size
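Reporter readout depends on ELG1 protein level, which increases with genetic stress. After 16 hr compound exposure at 37 °C, luciferase activity was quantified using ONE-Glo.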
FLuc modulator – firefly luciferase modulation, counter-screen for miR-21 project; P08659; purified FLuc, Km substrates, luminescence inhibition; Potency, µM (top dose mostly 57.5 µM), inactives show at the highest dose activity change, negative = inhibition, hits mostly inhibitors; 360,000 compounds, 6.9% hits; AID 588342;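 note: plate controls were vehicle for no effect and reference inhibitor for full effect; nearly all actives have a fitted effect of over 55% in size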
Target sequence (P08659 whole entry, looked up): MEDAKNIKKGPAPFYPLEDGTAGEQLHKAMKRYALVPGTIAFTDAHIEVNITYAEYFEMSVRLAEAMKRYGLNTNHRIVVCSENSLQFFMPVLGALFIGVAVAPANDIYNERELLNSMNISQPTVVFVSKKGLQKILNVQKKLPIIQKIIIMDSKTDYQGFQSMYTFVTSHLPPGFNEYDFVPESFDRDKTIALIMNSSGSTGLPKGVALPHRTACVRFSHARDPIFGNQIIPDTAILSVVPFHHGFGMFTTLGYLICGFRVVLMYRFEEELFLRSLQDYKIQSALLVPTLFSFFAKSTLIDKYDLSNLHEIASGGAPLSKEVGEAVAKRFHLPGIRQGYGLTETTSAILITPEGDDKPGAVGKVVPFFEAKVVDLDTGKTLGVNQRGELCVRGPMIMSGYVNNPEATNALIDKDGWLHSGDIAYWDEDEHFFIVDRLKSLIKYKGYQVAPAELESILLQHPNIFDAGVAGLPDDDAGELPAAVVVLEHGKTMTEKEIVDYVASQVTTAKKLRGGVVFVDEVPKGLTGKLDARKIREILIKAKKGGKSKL
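Purified P. pyralis luciferase, 10 nM final, with Km-level 10 uM D-luciferin and 10 uM ATP in 50 mM Tris acetate pH 7.5, 10 mM Mg acetate, 0.01% Tween-20, 0.05% BSA; 6-point qHTS titration about 60 µM downward; luminescence read.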
SMN2 splice enh – enhancers of SMN2 splice variant expression. HEK293 SMN2-luciferase splicing reporter, luminescence, 30-36 h. Potency, µM (top dose mostly 46.1 µM), without a hit: at the highest dose activity change, positive = activation, actives largely listed as activators. 210,000 compounds, 2.8% hits. AID 1458; note: % of control where 0% means no effect; nearly all actives have a fitted effect of over 55% in size
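HEK293 cells carry an SMN2 minigene-luciferase reporter in which exon 7 inclusion puts luciferase in frame. Cells were seeded at 2000 cells/well, attached for 10-12 hours, then exposed to compounds for 30-36 hours at 37C before ONE-Glo luminescence.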
* marks the source's active call; other numbers are inactive results; ? = inconclusive; nt = no result shown; [ ] = another dose, or the depositor's remark. Calls come from the whole dose curve; as a rule, active = well fitted curve in the direction sought with a large enough effect; inconclusive = small, poorly fitted or top-dose-only effect, or another doubt; inactive = no such curve, though single readings can be large; an effect the other way counts as inactive or inconclusive. Potency is the fitted concentration of half-maximal effect.

SMILES	NPC1 promoter act	Rab9 prom act	Luc counter	ELG1 genotox	FLuc modulator	SMN2 splice enh
CC1CCCN(CCCNC(=O)c2cc(Sc3ccc(F)cc3)nc3ccccc23)C1 (configuration not stated)	nt	nt	nt	nt	-3%	nt
CCOC(=O)N1CCN(c2ccc(C(C)=O)cc2F)CC1	2%	5%	-2%	0%	-21%	-6%
Cc1cc(N/N=C/c2ccccc2O)nc(-c2ccccc2O)n1	-1%	-3%	-2%	-1%	8.5µM*	-17%
COc1ccc2nc3oc(C(=O)N4CCC(C(N)=O)CC4)cc3cc2c1	21%	19%	-2%	10%	-27%	23%
N#Cc1c(NC(=O)CSC2=NCCS2)sc2c1CCCC2	1%	-1%	-2%	-5%	-18%	-24%
CCc1cc2c(=O)oc(-c3ccccc3F)nc2s1	-3%	-2%	nt	0%	3.4µM*	nt
CCOc1ccc(NC(=O)C(C)Oc2ccccc2C(=O)Nc2ccc(C)c(Cl)c2)cc1 (configuration not stated)	0%	7%	-3%	-8%	12µM*	15%
Cc1ccc(C(=O)NC(=S)Nc2ccc(N3CCOCC3)cc2)c(C)c1	-3%	-9%	3%	7%	-15%	125%
Cc1ccc(S(=O)(=O)Cc2nc(-c3ccc(C(=O)NCc4ccccc4)cc3)oc2C)cc1	nt	nt	nt	nt	-9%	nt
Cc1cc2c(n1-c1ccc(C(=O)NCCc3ccc(Cl)cc3)cc1)CCC(C)C2 (configuration not stated)	nt	nt	nt	nt	-14%	nt
CCCn1c(C)cc(/C=C(\C#N)C(=O)OCC(=O)Nc2cccc(S(N)(=O)=O)c2)c1C	14%	25%	nt	5%	3.8µM*	nt
Nn1cnnc1SCC(=O)Nc1ccc(C2CCCCC2)cc1	3.5µM*	?	-7%	?	5.4µM*	?
Cc1cccc(N2CCN(S(=O)(=O)c3ccc4oc(=O)c5ncn(C)c5c4c3)CC2C)c1 (configuration not stated)	nt	nt	nt	nt	-7%	nt
COCCN=C1Sc2nc3ccc(C)cc3cc2CN1Cc1ccco1	16%	22%	-2%	12%	11µM*	20%
Cc1[nH]n(C(N)=S)c(=O)c1N=Nc1cc(-c2ccc(Br)cc2)[nH]n1	22%	?	1%	8%	1.7µM*	?
Cc1ccccc1OCc1nc(-c2ccc(NC(=O)c3cccs3)cc2)no1	?	?	-9%	?	12µM*	?
COc1cc(NC(=O)c2cccs2)c(OC)cc1NC(=O)c1ccco1	-1%	2%	0%	-1%	-9%	-22%
COc1ccc(-c2cc3cc(OC)c(OC)cc3c(C)n2)cc1C	2%	-1%	nt	0%	17µM*	nt
CCOc1ccc(C(=O)Nc2cc(C)on2)cc1OCC	-1%	1%	-3%	12%	3%	-3%
Cc1ccc(NC(=O)C2Cc3ccccc3C(=O)O2)cc1 (configuration not stated)	?	?	-1%	?	?	89%
Oc1csc(Cc2nc(-c3ccc4ccccc4c3)cs2)n1	?	2.8µM*	-8%	?	?	?
COc1cc(NCc2ccc3nc(N)nc(N)c3c2C)cc(OC)c1OC	nt	nt	-2%[39.9 µM]	nt	nt	nt
CCCN1C(=O)C(O)(CC(=O)c2ccc(OC)c(OC)c2)c2ccccc21 (configuration not stated)	nt	nt	nt	nt	-1%	2%
O=C(N/N=C/c1ccccc1[N+](=O)[O-])c1ccc2c(c1)OCCO2	0.63µM*	?	nt	?	0.24µM*	nt
COc1ccc(CCNC(=O)CCc2c(C)nc3c4c(C)cc(C)nc4nn3c2C)cc1OC	nt	nt	nt	nt	-2%	-1%
SMILES	NPC1 promoter act	Rab9 prom act	Luc counter	ELG1 genotox	FLuc modulator	SMN2 splice enh
Cc1c(C(=O)N/N=C/c2ccc(O)c(Br)c2)sc(N)c1C#N	-4%	-6%	-2%	?	13µM*	?
O=C(Nc1nnc(SCc2ccc(F)cc2)s1)C1=COCCO1	13%	19%	nt	1%	-17%	nt
COc1ccc(OCCC(=O)N2CCN(C)CC2)cc1	-5%	-5%	nt	2%	-3%	nt
CCc1nnc(NS(=O)(=O)c2ccc(N/C=C\C(=O)c3cccc(OC)c3)cc2)s1	1%	-7%	0%	10%	17µM*	3%
CCOC(=O)N1CCN(S(=O)(=O)c2ccc(C(=O)Nc3nnc(CC)o3)cc2)CC1	-4%	-4%	18%	-2%	16%	3.5µM*
Cc1nc2cc(NC(=O)N3c4ccccc4CC3C)ccc2n1C (configuration not stated)	0.5µM*	0.45µM*	-7%	?	1.7µM*	2.8µM*
CCc1ccc(-n2c(=O)c3c4c(sc3n(CC(=O)N3CCC(C)CC3)c2=O)CCC4)cc1	nt	nt	nt	nt	-12%	-6%
Cc1ccccc1Nc1c(-c2ccncc2)nc2ccc(Cl)cn12	-7%	12%	-2%	-9%	-4%	10µM*
FCCCOc1ccc(-c2nccc(-c3ccc(F)cc3)n2)cc1	-1%	1%	1%	1%	24µM*	5%
COc1ccc2sc3ccccc3c(=O)c2c1	?	?	-13%	?	6.7µM*	15%
Oc1ccc2ccccc2c1/C=N/c1nccs1	8%	-5%	0%	-4%	-7%	-10%
O=C(OCC1OC(OC(=O)c2cc(O)c(O)c(OC(=O)c3cc(O)c(O)c(O)c3)c2)[C@@H](OC(=O)c2cc(O)c(O)c(OC(=O)c3cc(O)c(O)c(O)c3)c2)C(OC(=O)c2cc(O)c(O)c(OC(=O)c3cc(O)c(O)c(O)c3)c2)C1OC(=O)c1cc(O)c(O)c(OC(=O)c2cc(O)c(O)c(O)c2)c1)c1cc(O)c(O)c(OC(=O)c2cc(O)c(O)c(O)c2)c1 (some centres not stated)	nt	nt	9%	nt	nt	-97%
Cc1ccc(-c2nc(-c3ccccc3)no2)c(Cl)c1	2.8µM*	4µM*	?	0.26µM*	0.085µM*	-30%
Cc1ccc(C(=O)n2cnc3ccccc32)cc1C	-2%	8%	nt	0%	12µM*	nt
COc1cccc(NC(=O)Nc2ccc(Cc3ccncc3)cc2)c1	0%	-2%	2%	-1%	17µM*	-35%
CCCCC[C@H](O)/C=C/[C@H]1OC(O)C[C@H](O)[C@@H]1C/C=C\CC(=O)O (some centres not stated)	nt	nt	3%	nt	nt	1%
C/C(=N\Nc1ccc(Cl)cc1)c1ccncc1	-2%	4%	nt	6%	?	nt
CCN(CC(=O)NC(=O)Nc1ccccc1F)Cc1ccccc1	-8%	1%	nt	18µM*	2%	nt
COC1(C(F)(F)F)NC(=O)N(c2ccc(F)cc2)C1=O (configuration not stated)	nt	nt	nt	nt	1%	0%
O=C(NC1CCCCC1)c1ccccc1NC(=S)NC(=O)C1CCC1	0%	-6%	6%	2%	-2%	12%
Nc1nc2nn(-c3ccccc3)nc2c(=O)[nH]1	2µM*	2.8µM*	nt	?	4.8µM*	nt
O=C(NC1=NCCS1)c1ccccc1Cl	2%	4%	nt	5%	-19%	nt
Cc1ccc(-c2cnc(-c3ccncc3)o2)cc1	?	?	-2%	18µM*	6.7µM*	22µM*
Cn1c(-c2ccccc2)n[nH]c1=S	-1%	1%	nt	-1%	-1%	nt
COc1ccc2cnoc(=O)c2c1OC	nt	nt	-1%	nt	nt	-10%
C=C(C(C)=O)C(O)c1ccc2ccccc2c1 (configuration not stated)	nt	nt	-6%	nt	nt	1%
O=c1[nH]c(-c2ccc(O)cc2)nc2scc(-c3cccs3)c12	2.8µM*	2µM*	nt	?	11µM*	nt
